{"source": "the antibiotic and cytotoxicity screens of Wong et al. (2023)", "note": "The whole screen tested about 39,000 compounds, of which about 3,300 (8.5%) were called active. This excerpt belongs to a sample that is enriched for actives.", "data": [{"test_system": "HepG2", "assay": "cytotoxicity call (relative viability < 0.9)", "settings": "10 µM", "values": [{"compound": "COc1ccc(C#Cc2ccc3c(c2)O[C@H](CN(C)C(C)=O)[C@@H](C)CN([C@@H](C)CO)S3(=O)=O)cc1", "cytotoxicity call": "inactive"}, {"compound": "CCC1OC(=O)C(C)C(OC2CC(C)(OC)C(O)C(C)O2)C(C)C(OC2OC(C)CC(N(C)C)C2O)C(C)(O)CC(C)CN(C)C(C)C(O)C1(C)O", "note": "(stereo not given)", "cytotoxicity call": "inactive"}, {"compound": "C=CC[C@H](CC(=O)NCCO)C(=O)NC[C@@H](OC(=O)[C@@H](CC=C)CC(=O)OC(C)(C)C)c1ccccc1", "cytotoxicity call": "inactive"}, {"compound": "C[C@@H]1CCCCO[C@@H](CN(C)C(=O)Nc2ccc(C(F)(F)F)cc2)[C@@H](C)CN([C@H](C)CO)C(=O)c2cc(NS(=O)(=O)c3cn(C)cn3)ccc2O1", "cytotoxicity call": "inactive"}, {"compound": "O=C(C=Cc1ccc(O)cc1)c1ccccc1O", "cytotoxicity call": "inactive"}, {"compound": "C[C@@H]1CN([C@H](C)CO)C(=O)c2c(c3ccccc3n2C)-c2ccccc2CO[C@@H]1CN(C)C(=O)Nc1ccc(F)cc1", "cytotoxicity call": "inactive"}, {"compound": "C[C@@H]1CN([C@H](C)CO)C(=O)Cc2cc(NC(=O)Nc3ccc(F)cc3)ccc2O[C@H]1CN(C)Cc1ccc(C(F)(F)F)cc1", "cytotoxicity call": "active"}, {"compound": "C[C@H](CO)N1C[C@H](C)[C@H](CN(C)C(=O)Nc2cccc3ccccc23)Oc2ccc(NC(=O)CCC(F)(F)F)cc2C1=O", "cytotoxicity call": "inactive"}, {"compound": "CCCC#Cc1cnc2c(c1)C(=O)N([C@@H](C)CO)C[C@@H](C)[C@H](CN(C)C(=O)c1ccc3c(c1)OCO3)O2", "cytotoxicity call": "inactive"}, {"compound": "C[C@@H]1CN([C@H](C)CO)C(=O)Cc2cc(NC(=O)CCN3CCOCC3)ccc2O[C@@H]1CN(C)CC1CC1", "cytotoxicity call": "inactive"}, {"compound": "CO[C@H]1/C=C\\O[C@@]2(C)Oc3c(C)c(O)c4c(c3C2=O)[C@]2(C=C(NC(=O)/C(C)=C\\C=C/[C@@H](C)[C@@H](O)[C@@H](C)[C@@H](O)[C@@H](C)[C@@H](OC(C)=O)[C@@H]1C)C4=O)OCC(=O)O2", "cytotoxicity call": "inactive"}, {"compound": "COc1ccc(NC(=O)Nc2ccc3c(c2)C(=O)N([C@@H](C)CO)C[C@H](C)[C@@H](CN(C)S(=O)(=O)c2ccc(Cl)cc2)OCCCC[C@@H](C)O3)cc1", "cytotoxicity call": "inactive"}, {"compound": "C[C@@H]1CN([C@H](C)CO)C(=O)Cc2cc(NC(=O)Nc3ccc4c(c3)OCO4)ccc2O[C@@H]1CN(C)Cc1ccc(Cl)c(Cl)c1", "cytotoxicity call": "inactive"}, {"compound": "C[C@H](CO)N1C[C@H](C)[C@@H](CN(C)C)OCCCC[C@H](C)Oc2ccc(NC(=O)Nc3ccc(C(F)(F)F)cc3)cc2C1=O", "cytotoxicity call": "inactive"}, {"compound": "C[C@@H]1CN([C@H](C)CO)C(=O)Cc2cc(NC(=O)CCC(F)(F)F)ccc2O[C@@H]1CN(C)Cc1ccc(Oc2ccccc2)cc1", "cytotoxicity call": "active"}, {"compound": "C[C@H](CO)N1C[C@H](C)[C@@H](CN(C)Cc2ccc(Oc3ccccc3)cc2)Oc2ccc(NS(=O)(=O)c3cccs3)cc2CC1=O", "cytotoxicity call": "inactive"}, {"compound": "C[C@H]1CN([C@@H](C)CO)C(=O)c2cc(NS(C)(=O)=O)ccc2O[C@H]1CN(C)S(=O)(=O)c1ccc(Cl)cc1", "cytotoxicity call": "inactive"}, {"compound": "C[C@H]1CN([C@@H](C)CO)C(=O)c2cc(NC(=O)C3CC3)ccc2O[C@H]1CN(C)S(=O)(=O)c1cn(C)cn1", "cytotoxicity call": "inactive"}, {"compound": "CO[C@@H](CN(C)S(=O)(=O)c1cccc(Cl)c1)[C@H](C)CN([C@@H](C)CO)S(=O)(=O)c1ccc(Cl)cc1", "cytotoxicity call": "inactive"}, {"compound": "O=C1NC(=O)C(c2cnc3ccccn23)=C1c1cn2c3c(cc(F)cc13)CN(C(=O)N1CCCCC1)CC2", "cytotoxicity call": "active"}, {"compound": "C[C@@H]1CCCCO[C@H](CN(C)C(=O)Nc2ccc(C(F)(F)F)cc2)[C@@H](C)CN([C@H](C)CO)C(=O)c2cc(NC(=O)CCC(F)(F)F)ccc2O1", "cytotoxicity call": "inactive"}, {"compound": "C[C@H](CO)N1C[C@H](C)[C@@H](CN(C)Cc2ccccc2)OCCCC[C@H](C)Oc2ccc(NS(=O)(=O)c3ccc(Cl)cc3)cc2C1=O", "cytotoxicity call": "inactive"}, {"compound": "CC(C)NC(=O)Nc1ccc2c(c1)CC(=O)N([C@@H](C)CO)C[C@H](C)[C@@H](CN(C)Cc1ccc3c(c1)OCO3)O2", "cytotoxicity call": "inactive"}, {"compound": "Cc1cccc(NC(=O)Nc2ccc3c(c2)C(=O)N(C)[C@H]2CC[C@H](CC(=O)NCc4ccccc4Cl)O[C@H]2CO3)c1", "cytotoxicity call": "inactive"}, {"compound": "CO[C@H]1CN(C)C(=O)c2ccc(NC(=O)c3ccc(F)cc3)cc2OC[C@H](C)N(C(=O)CN(C)C)C[C@@H]1C", "cytotoxicity call": "inactive"}, {"compound": "C[C@H](CO)N1C[C@H](C)[C@H](CN(C)C(=O)CN(C)C)Oc2cc(-c3ccc(C#N)cc3)ccc2S1(=O)=O", "cytotoxicity call": "inactive"}, {"compound": "O=C1CCC(C(=O)N2CSCC2C(=O)O)N1", "note": "(stereo not given)", "cytotoxicity call": "active"}, {"compound": "Cn1nnnc1-c1ccc(N)cc1", "cytotoxicity call": "inactive"}, {"compound": "CC(C)Sc1n[nH]c(=O)[nH]c1=O", "cytotoxicity call": "inactive"}, {"compound": "C[C@@H]1CN([C@@H](C)CO)C(=O)c2ccccc2-c2ccccc2CO[C@@H]1CN(C)Cc1cccc(C(F)(F)F)c1", "cytotoxicity call": "inactive"}, {"compound": "Cn1c(CNc2ccccc2)cc(=O)n(C)c1=O", "cytotoxicity call": "inactive"}, {"compound": "C[C@@H]1CCCCO[C@@H](CN(C)C(=O)CCCN(C)C)[C@H](C)CN([C@H](C)CO)C(=O)c2cc(NC(=O)Nc3cccc4ccccc34)ccc2O1", "cytotoxicity call": "inactive"}, {"compound": "C[C@@H]1CCCCO[C@@H](CN(C)S(=O)(=O)c2ccc(Cl)cc2)[C@@H](C)CN([C@@H](C)CO)C(=O)c2cc(NC(=O)Nc3ccccc3)ccc2O1", "cytotoxicity call": "inactive"}, {"compound": "Cn1cc(CN2CCC3(CC2)CNC(=O)CO3)cn1", "cytotoxicity call": "inactive"}, {"compound": "C[C@@H]1CCCCO[C@@H](CN(C)CC2CCCCC2)[C@H](C)CN([C@H](C)CO)C(=O)c2cc(NS(=O)(=O)c3ccc(Cl)cc3)ccc2O1", "cytotoxicity call": "active"}, {"compound": "C[C@H](CO)N1C[C@H](C)[C@H](CN(C)CC2CCCCC2)Oc2ccc(NC(=O)Nc3ccc(C(F)(F)F)cc3)cc2C1=O", "cytotoxicity call": "active"}, {"compound": "Cc1noc(C)c1NC(=O)Nc1ccc2c(c1)C(=O)N([C@H](C)CO)C[C@@H](C)[C@@H](CN(C)C(=O)Nc1ccc(C(F)(F)F)cc1)O2", "cytotoxicity call": "inactive"}, {"compound": "C[C@H]1CN([C@@H](C)CO)C(=O)c2cc(NS(C)(=O)=O)ccc2O[C@@H]1CN(C)Cc1ccc(C(F)(F)F)cc1", "cytotoxicity call": "inactive"}, {"compound": "CN1[C@@H]2c3ccc(-c4ccccc4)c(=O)n3C[C@H]1[C@H](CO)[C@H]2C(=O)NCCCN1CCOCC1", "cytotoxicity call": "inactive"}, {"compound": "CCCC#Cc1ccc2c(c1)O[C@H](CN(C)S(=O)(=O)c1cccc(OC)c1)[C@H](C)CN([C@@H](C)CO)S2(=O)=O", "cytotoxicity call": "inactive"}]}]}
